# Assay results reported in the supplement of paper PMC4723716.
# Tested on: Plasmodium falciparum NF54 gametocytes
# Assay: viability index relative to DMSO control (fraction); higher = less gametocyte killing
# Conditions: 12.5 µM, incubation time: 72 h
# How it was run: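 The viability index expresses each well's gametocyte particle count relative to the plate mean of solvent-only wells. Stage I–V P. falciparum NF54 gametocytes (0.50% gametocytemia, 1.25% hematocrit, 40 µl of serum-containing medium) were exposed to compound at 12.5 µM for 72 hr at 37°C under low oxygen in 384-well plates. They were stained for 20 min with 5 µl of 5 µM MitoTracker Red CMXRos, and 5 µl was then transferred into 40 µl of 500 nM dye in serum-free medium for imaging of three fields 30 min later.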
# [1] = gametocyte stage: Stage I viability index
# [2] = gametocyte stage: Stage II viability index
# [3] = gametocyte stage: Stage III viability index
# [4] = gametocyte stage: Stage IV viability index
# [5] = gametocyte stage: Stage V viability index
structure (smiles),measurement,setting,value
CN1c2ccccc2N(C)C1c1ccc2c(c1)OCO2,viability index,[1],0.952
same,viability index,[2],0.862
same,viability index,[3],1.05
same,viability index,[4],0.964
same,viability index,[5],1.03
COc1ccc(CCNC(=O)c2cc(S(=O)(=O)N3CC(C)CC(C)C3)ccc2Sc2ccc(F)cc2)cc1OC (stereo not given),viability index,[1],0.104
same,viability index,[2],0.445
same,viability index,[3],0.844
same,viability index,[4],0.769
same,viability index,[5],0.987
Cc1cc(C)c2c(c1)OCN(Cc1ccccc1Cl)C2,viability index,[1],0.0442
same,viability index,[2],0.13
same,viability index,[3],0.569
same,viability index,[4],0.663
same,viability index,[5],0.615
COc1ccc(-n2ccnc2SCC(=O)Nc2cc(C)ccc2C)c(OC)c1,viability index,[1],1.07
same,viability index,[2],0.949
same,viability index,[3],0.975
same,viability index,[4],0.939
same,viability index,[5],0.989
Oc1c(CN2CCN(c3ccccc3F)CC2)cc(Br)c2cccnc12,viability index,[1],0.0376
same,viability index,[2],0.0566
same,viability index,[3],0.0353
same,viability index,[4],0.0253
same,viability index,[5],0.026
CC(=O)Nc1nnc(SCc2c(C)cc(C(C)(C)C)cc2C)s1,viability index,[1],0.854
same,viability index,[2],0.701
same,viability index,[3],0.894
same,viability index,[4],0.793
same,viability index,[5],0.912
CCCCCCOC(=O)C1=C(C)NC(=O)NC1c1ccccc1F (stereo not given),viability index,[1],0.924
same,viability index,[2],0.896
same,viability index,[3],1.03
same,viability index,[4],1.04
same,viability index,[5],1.13
CN1CCN(c2nc(Nc3ccc(O)cc3)nc3ccccc23)CC1,viability index,[1],0.0262
same,viability index,[2],0.247
same,viability index,[3],0.796
same,viability index,[4],0.927
same,viability index,[5],0.74
CC(C)(C)c1ccc(C2CC3=Nc4ccccc4N(C(=O)c4ccccc4Cl)C(c4ccc(F)cc4)C3=C(O)C2)cc1 (stereo not given),viability index,[1],0.278
same,viability index,[2],0.223
same,viability index,[3],0.472
same,viability index,[4],0.503
same,viability index,[5],0.429
CCOc1ccc2nc(C)cc(Nc3ccc(Br)cc3)c2c1,viability index,[1],0.152
same,viability index,[2],0.407
same,viability index,[3],0.828
same,viability index,[4],0.851
same,viability index,[5],0.818
CCOC(=O)c1cnc2ccc(OC)cc2c1NCc1ccccc1,viability index,[1],0.309
same,viability index,[2],0.535
same,viability index,[3],0.991
same,viability index,[4],0.835
same,viability index,[5],0.87
COc1ccccc1N1CCN(C(CNS(=O)(=O)c2ccc(Cl)cc2)c2cccnc2)CC1 (stereo not given),viability index,[1],0.188
same,viability index,[2],0.564
same,viability index,[3],1.04
same,viability index,[4],0.815
same,viability index,[5],0.912
O=C(Nc1ccccc1O)c1ccc(-c2ccc(Cl)cc2Cl)o1,viability index,[1],0.0166
same,viability index,[2],0.0976
same,viability index,[3],0.6
same,viability index,[4],0.653
same,viability index,[5],0.736
COc1ccc(C=C2SC(Nc3ccc(F)cc3)=NC2=O)c(OC)c1,viability index,[1],0.76
same,viability index,[2],0.669
same,viability index,[3],0.676
same,viability index,[4],0.646
same,viability index,[5],0.558
CCN1CCN(Cc2ccc(NC(=O)c3cc4ccc5cccnc5c4[nH]3)cc2)CC1,viability index,[1],0.834
same,viability index,[2],0.845
same,viability index,[3],1.09
same,viability index,[4],0.997
same,viability index,[5],1.02
CCOC(=O)c1cnc2c(CC)cccc2c1O,viability index,[1],1.15
same,viability index,[2],0.838
same,viability index,[3],0.966
same,viability index,[4],0.835
same,viability index,[5],0.844
COc1ccc(N2CCN(C(CNC(=O)CC(C)(C)C)c3ccc4c(c3)OCO4)CC2)cc1 (stereo not given),viability index,[1],1.04
same,viability index,[2],0.928
same,viability index,[3],1.02
same,viability index,[4],0.826
same,viability index,[5],0.727
CCCCc1ccc(NS(=O)(=O)c2cc3c4c(c2)CCN4C(=O)CC3)cc1,viability index,[1],0.98
same,viability index,[2],0.982
same,viability index,[3],0.992
same,viability index,[4],1.12
same,viability index,[5],1.07
CC(C)(C)c1ccc(C(=O)Nc2nc3ccccc3s2)cc1,viability index,[1],0.787
same,viability index,[2],0.834
same,viability index,[3],0.813
same,viability index,[4],0.812
same,viability index,[5],0.736
COc1ccc(C(=O)NC(c2ccc(Cl)cc2Cl)c2cc(Cl)c3cccnc3c2O)cc1 (stereo not given),viability index,[1],0.0262
same,viability index,[2],0.0341
same,viability index,[3],0.0814
same,viability index,[4],0.136
same,viability index,[5],0.0779
Cn1c(C(=O)c2cccc3ccccc23)nc2ccccc21,viability index,[1],0.681
same,viability index,[2],0.95
same,viability index,[3],1.14
same,viability index,[4],1.01
same,viability index,[5],0.74
O=C(NCCCN1CCC(N2CCCCC2)CC1)C1=Cc2cc(Br)ccc2OC1,viability index,[1],0.0935
same,viability index,[2],0.427
same,viability index,[3],0.742
same,viability index,[4],0.699
same,viability index,[5],0.312
O=C(Cc1ccccc1)NC(c1ccc(Cl)cc1)c1c(O)ccc2ccccc12 (stereo not given),viability index,[1],0.0691
same,viability index,[2],0.316
same,viability index,[3],0.631
same,viability index,[4],0.604
same,viability index,[5],0.857
COc1cc2c3cc1Oc1c(OC)c(OC)cc4c1C(Cc1ccc(O)c(c1)Oc1ccc(cc1)CC3N(C)CC2)N(C)CC4 (stereo not given),viability index,[1],0.25
same,viability index,[2],0.465
same,viability index,[3],0.592
same,viability index,[4],0.528
same,viability index,[5],0.468
Cc1cccc(N2C(=O)C3C(C2=O)C2(c4ccccc4)C(=O)C3(c3ccccc3)C(c3ccc4c(c3)OCO4)=C2c2ccc3c(c2)OCO3)c1 (stereo not given),viability index,[1],1.16
same,viability index,[2],0.896
same,viability index,[3],1.08
same,viability index,[4],0.886
same,viability index,[5],1.03
